# Inconclusive results are not listed. Where a call stands in place of a potency, no number is given. The source made the active and inactive calls. Calls follow the shape of the dose curve; as a rule, active = well fitted curve in the direction sought with a large enough effect; inconclusive = small, poorly fitted or top-dose-only effect, or another doubt; inactive = no such curve, though single readings can be large; an effect the other way counts as inactive or inconclusive.
# Columns and labels:
# [1] = target: Glutathione peroxidase 1 (Homo sapiens) (UniProt P07203); assay: Primary qHTS Assay for Inhibitors of Recombinant Selenoprotein Glutathione Peroxidase 1 (GPX1) (AID 1845191); also: nearly all actives have a fitted effect of over 65% in size; also: potency is read from the fitted curve at half-maximal effect
# Glutathione peroxidase 1 (Homo sapiens), sequence (P07203 whole entry, looked up): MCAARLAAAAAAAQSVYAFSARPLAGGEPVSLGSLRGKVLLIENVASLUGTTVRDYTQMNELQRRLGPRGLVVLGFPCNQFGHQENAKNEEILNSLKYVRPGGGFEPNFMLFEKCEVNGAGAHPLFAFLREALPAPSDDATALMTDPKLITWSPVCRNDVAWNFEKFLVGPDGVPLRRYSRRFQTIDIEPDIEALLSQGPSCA
# Procedure, shortened: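 GPX1 10 nM, GR 100 nM, GSH 1 mM, NADPH 0.5 mM, CHP 0.5 mM (final). 30-min cpd preincubation, RT. Ex340/Em450 read t=0, t=15 min.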
# [2] = target: Phospholipid hydroperoxide glutathione peroxidase GPX4 (Homo sapiens) (UniProt P36969); assay: Primary qHTS Assay for Inhibitors of Recombinant Selenoprotein Glutathione Peroxidase 4 (GPX4) (AID 1845192); also: nearly all actives have a fitted effect of over 65% in size
# Phospholipid hydroperoxide glutathione peroxidase GPX4 (Homo sapiens), sequence (P36969 whole entry, looked up): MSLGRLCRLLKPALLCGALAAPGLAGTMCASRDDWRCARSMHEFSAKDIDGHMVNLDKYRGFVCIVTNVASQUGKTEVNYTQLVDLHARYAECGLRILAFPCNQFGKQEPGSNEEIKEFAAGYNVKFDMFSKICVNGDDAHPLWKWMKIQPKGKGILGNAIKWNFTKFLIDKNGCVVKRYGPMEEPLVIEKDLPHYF
# Procedure, shortened: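 qHTS, GR-coupled: GPX4 200 nM + cpd 30 min RT → GSH 1 mM, NADPH 0.5 mM, GR 100 nM → CHP 0.5 mM start; fluor 340/450 at t0 and t15 min; no-enzyme wells as control.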
# [3] = Quantitative High-Throughput drug screen in 47 multiple myeloma cell lines against the NCATS MIPE library collection: FR4_PLB cell viability assay (AID 1918924; also: nearly all actives have a fitted effect of over 35% in size; also: potency is read from the fitted curve at half-maximal effect)
# Procedure, shortened: (§1)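 qHTS of the MIPE 4.0 collection: 500 myeloma cells/well, 48 h drug exposure at 37C in 5% CO2, then CellTiter-Glo for 5 min at room temperature before luminescence reading.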
# [4] = Quantitative High-Throughput drug screen in 47 multiple myeloma cell lines against the NCATS MIPE library collection: Delta47_JCRB cell viability assay (AID 1918925; also: nearly all actives have a fitted effect of over 45% in size; also: potency is read from the fitted curve at half-maximal effect)
# Procedure, shortened: (§2)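 Inhibition of cell viability is measured here. Each line was plated at 500 cells per well, treated with MIPE 4.0 drugs, kept 48 hours at 37C, then assayed for ATP content by CellTiter-Glo luminescence.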
# [5] = Quantitative High-Throughput drug screen in 47 multiple myeloma cell lines against the NCATS MIPE library collection: EJM_DSMZ cell viability assay (AID 1918926; also: nearly all actives have a fitted effect of over 30% in size; also: potency is read from the fitted curve at half-maximal effect)
# Procedure, shortened: as §2
# [6] = Quantitative High-Throughput drug screen in 47 multiple myeloma cell lines against the NCATS MIPE library collection: AMO1_DSMZ cell viability assay (AID 1918927; also: nearly all actives have a fitted effect of over 30% in size; also: potency is read from the fitted curve at half-maximal effect)
# Procedure, shortened: as §2
# [7] = Quantitative High-Throughput drug screen in 47 multiple myeloma cell lines against the NCATS MIPE library collection: ARD_JJKsccE7 cell viability assay (AID 1918929; also: potency is read from the fitted curve at half-maximal effect)
# Procedure, shortened: as §2
# [8] = Quantitative High-Throughput drug screen in 47 multiple myeloma cell lines against the NCATS MIPE library collection: Karpas620_DSMZ cell viability assay (AID 1918959); also: nearly all actives have a fitted effect of over 30% in size; also: potency is read from the fitted curve at half-maximal effect
# Procedure, shortened: as §1
# [9] = Quantitative High-Throughput drug screen in 47 multiple myeloma cell lines against the NCATS MIPE library collection: Karpas417_ECACC cell viability assay (AID 1918961); conditions: Karpas417 myeloma viability, CellTiter-Glo ATP luminescence, 48 h; viability (% of DMSO): at 45.8 µM (top of the series); also: potency is read from the fitted curve at half-maximal effect
# Procedure, shortened: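 Luminescent ATP measurement with CellTiter-Glo gives viability, scaled between DMSO-only wells (100%) and media-only wells (0%). Cells, 500 per well, faced library compounds for 48 hours at 37C.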
# [10] = Quantitative High-Throughput drug screen in 47 multiple myeloma cell lines against the NCATS MIPE library collection: JIM1_ECACC cell viability assay (AID 1918964; also: potency is read from the fitted curve at half-maximal effect)
# Procedure, shortened: as §2
# [11] = target: Luciferin 4-monooxygenase (Photinus pyralis) (UniProt P08659); assay: Primary firefly luciferase (FLuc) qHTS assay for identification of artifact compounds. (AID 1845220); conditions: outcome: dose series up to 54.1 µM unless noted; also: nearly all actives have a fitted effect of over 60% in size
# Procedure, shortened: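 qHTS, 15 min compound preincubation with substrate (10 uM luciferin, 10 uM ATP) at RT, then 10 nM FLuc; 5 min; luminescence; % inhibition vs no-enzyme/DMSO controls, 4-parameter Hill fit.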
# [12] = Primary fluorescence-based thiol-reactive (MSTI) qHTS assay for identification of artifact compounds. (AID 1845221); also: nearly all actives have a fitted effect of over 65% in size; also: potency is read from the fitted curve at half-maximal effect
# Procedure, shortened: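 First, 4 uM MSTI in 2% DMSO/PBS pH 7.4 was dispensed; next, compounds were added; then plates sat 1 h at room temperature without light. Finally, emission at 598 nm was recorded.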
# [13] = system: Nanoluciferase (engineered Oplophorus gracilirostris luciferase); assay: Primary Nanoluciferase (NLuc) qHTS assay for identification of artifact compounds. (AID 1845222)
# Procedure, shortened: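 Luminescence read-out of secreted NLuc in S16 cell conditioned medium (1:55); compounds tested with 15 min RT preincubation, then Nano-Glo substrate 1:100, 5 min. % inhibition vs no-enzyme and DMSO controls, 4-parameter Hill fit.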
# [14] = Quantitative High-Throughput drug screen in 47 multiple myeloma cell lines against the NCATS MIPE library collection: ARP1_JJKsccF8 cell viability assay (AID 1918928; also: nearly all actives have a fitted effect of over 40% in size; also: potency is read from the fitted curve at half-maximal effect)
# Procedure, shortened: (§3)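 CellTiter-Glo luminescence after 48 h exposure gives viability, scaled between DMSO-only (100%) and media-only (0%) controls. Library compounds are pinned onto 500 myeloma cells per well, incubated at 37C with 5% CO2.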
# [15] = Quantitative High-Throughput drug screen in 47 multiple myeloma cell lines against the NCATS MIPE library collection: JIM3_ECACC cell viability assay (AID 1918963; also: nearly all actives have a fitted effect of over 35% in size; also: potency is read from the fitted curve at half-maximal effect)
# Procedure, shortened: as §1
# [16] = Quantitative High-Throughput drug screen in 47 multiple myeloma cell lines against the NCATS MIPE library collection: KMM1_JCRB cell viability assay (AID 1918960); also: nearly all actives have a fitted effect of over 30% in size; also: potency is read from the fitted curve at half-maximal effect
# Procedure, shortened: as §3
# [17] = Quantitative High-Throughput drug screen in 47 multiple myeloma cell lines against the NCATS MIPE library collection: KHM11_PLB cell viability assay (AID 1918962); also: nearly all actives have a fitted effect of over 35% in size; also: potency is read from the fitted curve at half-maximal effect
# Procedure, shortened: as §1
Structure (SMILES),Potency [1],Potency [2],Potency [3],Potency [4],Potency [5],Potency [6],Potency [7],Potency [8],Potency [9],Potency [10],outcome [11],Potency [12],outcome [13],Potency [14],Potency [15],Potency [16],Potency [17]
NC1=NC(=O)N2CC12 (centres undefined),inactive,inactive,inactive,10.5 µM (active),inactive,13.2 µM (active),18.7 µM (active),9.35 µM (active),1.66 µM (active),13.2 µM (active),,,,,,,
Cc1c(C(=O)Nc2cccc(C(F)(F)F)c2)cc(-c2ccccc2)n1CCCN1CCOCC1,inactive,inactive,23.5 µM (active),16.6 µM (active),18.7 µM (active),8.33 µM (active),5.9 µM (active),16.6 µM (active),7.43 µM (active),6.62 µM (active),inactive,inactive,inactive,20.9 µM (active),20.9 µM (active),,
O=C(O)CNC(=O)c1c(O)c2ccccc2n(Cc2ccccc2)c1=O,inactive,inactive,inactive,inactive,inactive,inactive,inactive,inactive,,inactive,inactive,,inactive,inactive,inactive,,
CN1CCN(c2ccc([N+](=O)[O-])c3no[n+]([O-])c23)CC1,18.3 µM (active),inactive,20.9 µM (active),8.33 µM (active),,16.6 µM (active),23.5 µM (active),20.9 µM (active),5.26 µM (active),,inactive,11.9 µM (active),,,23.5 µM (active),20.9 µM (active),14.8 µM (active)
O=C(Oc1ccc([N+](=O)[O-])cc1)N1CCN(Cc2cccc(Oc3ccccc3)c2)CC1,inactive,inactive,inactive,,inactive,inactive,,,,,inactive,,inactive,,inactive,,
CC(C)N(CCNC(=O)CN1CCCC1=O)C(C)C,inactive,,inactive,inactive,inactive,inactive,inactive,inactive,inactive,,inactive,inactive,inactive,,inactive,inactive,inactive
CN[C@@H]1Cc2cccc3[nH]c(=O)n(c23)C1,inactive,inactive,11.8 µM (active),inactive,inactive,,,inactive,,,,,,,inactive,,
CCCC[N+]1(C)[C@H]2CC(OC(=O)[C@H](CO)c3ccccc3)C[C@H]1[C@H]1O[C@H]12 (some centres undefined),inactive,inactive,inactive,inactive,,,inactive,inactive,,inactive,,,,,inactive,,inactive
O=C1C=CC[C@@H]2[C@H]3CCCN4CCC[C@@H](CN12)[C@@H]34,inactive,inactive,11.8 µM (active),,inactive,inactive,,inactive,inactive,,inactive,inactive,inactive,inactive,inactive,inactive,
Cc1ccccc1-n1c(Cn2cnc3c(N)ncnc32)nc2cccc(C)c2c1=O,inactive,inactive,6.62 µM (active),0.105 µM (active),4.18 µM (active),0.833 µM (active),,4.18 µM (active),0.132 µM (active),,inactive,inactive,inactive,0.132 µM (active),1.05 µM (active),,
O=C(Oc1ccc([N+](=O)[O-])cc1)N1CCC(C(O)(c2ccc3c(c2)OCO3)c2ccc3c(c2)OCO3)CC1,inactive,,inactive,,inactive,,,,,,inactive,inactive,inactive,,8.33 µM (active),,
O=C(NCC1CCOCC1)c1cnc(Nc2ccc(Cl)cc2Cl)nc1C(F)(F)F,inactive,,14.8 µM (active),7.43 µM (active),inactive,18.7 µM (active),,5.26 µM (active),,,inactive,inactive,inactive,,,,
Clc1ccccc1C(c1ccccc1)(c1ccccc1)n1cccn1,inactive,inactive,inactive,inactive,,,inactive,inactive,,inactive,,,,,inactive,,inactive
COc1ccc(N(C(=O)Oc2c(C)cccc2C)c2ccnc(Nc3ccc(N4CCN(C)CC4)cc3)n2)c(OC)c1,inactive,inactive,2.64 µM (active),4.18 µM (active),0.743 µM (active),1.48 µM (active),7.43 µM (active),2.64 µM (active),,2.64 µM (active),inactive,,inactive,,,,
CC(C)[C@H]1C(=O)N[C@H](CO)Cc2c[nH]c3cccc(c23)N1C,inactive,inactive,,inactive,inactive,inactive,,inactive,,,,,,inactive,,inactive,
